Compounds with a hit are over-represented: about 3.5% of the library has one in this group of screens.
TMEM16A act: activators or potentiators of mouse TMEM16A chloride channel; HEK293 TMEM16A/YFP-H148Q/I152L, iodide quench fluorescence; hits give low values; B-score at 10 µM; Q8BHY3; hit rate 0.3% among 340,000; AID 623877;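 active means fluorescence-ratio B-score plate-corrected deviation score at least 3 library SD below zero, with starting fluorescence score within 5 deviations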;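 further: channel opened by trigger with iodide after compound preincubation; score built on the fluorescence ratio of max minus min over baseline; more negative score means more quench and so TMEM16A activation or potentiation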
Kir21 inh: Kir2.1 (mouse) channel inhibition; HEK293-Kir2.1, FluxOR thallium flux fluorescence; hits give low values; B-score at 10 µM; hit rate 0.85% among 310,000; AID 1672;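 active means fluorescence ratio B-score at or below minus 3 SD of library scores, with starting-brightness B-score within 2 SD, cut at about -4.2 in these data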;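 further: channel flux triggered by added potassium and thallium sulfate stimulus; B-score of peak minus minimum fluorescence over baseline after thallium stimulus; more negative B-score means stronger Kir2.1 block with less thallium influx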
ANO1 block: blocks the mouse calcium-activated chloride channel TMEM16A | Q8BHY3 | HEK293 TMEM16A/YFP iodide influx fluorescence, ionomycin | normalized B-score (activity score, 25-100; higher = stronger inhibition) at 10 µM | hit rate 1.2% among 310,000;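 active means ratio plate-corrected score three or more library SD toward inhibition, starting fluorescence score within five deviations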;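 further: score derived from kinetic fluorescence span divided by baseline fluorescence per well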
KCNK9 inh: human KCNK9 channel inhibition. Q9NPC2. HEK293 KCNK9, FluxOR thallium flux fluorescence; hits give low values. B-score at 10 µM. hit rate 1.2% among 310,000;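 active means ratio B-score over 3 SD below the library mean, with starting fluorescence within 5 SD of its mean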;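 further: negative B-score means less thallium flux so channel inhibition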
KCNK3 block: human KCNK3 channel inhibition, primary screen | O14649 | CHO-KCNK3 thallium flux, FluxOR fluorescence; hits give low values | B-score at 10 µM | hit rate 0.84% among 340,000;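 active means B-score under library mean minus 4 SD, starting fluorescence ratio at most library mean plus 5 SD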;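 further: more negative B-score means stronger inhibition of thallium flux through KCNK3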
Target sequence (O14649 whole entry, looked up): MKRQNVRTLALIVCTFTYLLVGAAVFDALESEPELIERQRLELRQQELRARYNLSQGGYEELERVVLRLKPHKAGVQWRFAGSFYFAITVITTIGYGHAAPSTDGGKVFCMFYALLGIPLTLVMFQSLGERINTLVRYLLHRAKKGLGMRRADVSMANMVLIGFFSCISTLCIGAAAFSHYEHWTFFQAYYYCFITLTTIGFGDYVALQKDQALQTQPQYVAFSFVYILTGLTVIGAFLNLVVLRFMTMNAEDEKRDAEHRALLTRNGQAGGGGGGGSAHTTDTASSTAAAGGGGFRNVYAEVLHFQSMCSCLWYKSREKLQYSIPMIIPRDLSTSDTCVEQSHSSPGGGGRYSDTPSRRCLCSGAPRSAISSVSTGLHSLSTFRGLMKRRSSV
* hit, by the source's call; i = inactive; nt = not tested or not shown.

SMILES	TMEM16A act	Kir21 inh	ANO1 block	KCNK9 inh	KCNK3 block
CCN(Cc1ccccc1)CC(O)COc1ccccc1 (configuration not stated)	i	-2.4	i	i	i
N#C/C(=N\Nc1ccc(Cl)cc1)C(N)=S	i	-0.44	100*	i	i
CCC(=O)N1CCc2cc(S(=O)(=O)N3CCN(c4ccccn4)CC3)ccc21	i	-0.81	i	i	i
Cc1ccc(N(CC(=O)NCCSc2ccccn2)S(=O)(=O)c2ccc(F)cc2)cc1	i	-1	i	i	i
CC1(C)CC[C@]2(C(=O)O)CC[C@]3(C)C(=CC[C@@H]4[C@@]5(C)CC[C@H](O[C@@H]6O[C@H](C(=O)O)[C@@H](O)[C@H](O[C@@H]7OC[C@H](O)[C@H](O)[C@H]7O)[C@H]6O)C(C)(C)[C@@H]5CC[C@]43C)[C@@H]2C1	-17*	nt	nt	nt	i
Cc1cc(C)c(O)c(-c2cc(C(=O)Nc3ccc(S(=O)(=O)N4CCOCC4)cc3)[nH]n2)c1	i	0.02	25*	i	i
Cc1nn(-c2ccccc2)c(Cl)c1/C=C1/C(=N)N2N=C(C(C)C)SC2=NC1=O	i	-0.76	i	i	i
CC(C)(C)OC(=O)NCCCCCc1nnc(SCc2ccc(F)cc2)o1	i	-2.4	i	i	i
CN1c2ccccc2C(O)=C(C(=S)Nc2ccccc2)S1(=O)=O	i	-0.88	i	i	i
CCOC(=O)c1ccc(NC(=O)N(CC)CC)cc1	i	1.1	i	i	i
O=S(=O)(Nc1ncnc2sc3c(c12)CCC3)c1ccc2ccccc2c1	i	nt	100*	nt	i
COc1ccc(NS(=O)(=O)c2ccc3oc(=O)c4[nH]c(=O)c(=O)n(C)c4c3c2)cc1	i	0.63	i	i	i
O=C(C(Sc1ccccc1)c1ccc(Br)cc1)N1CCOCC1 (configuration not stated)	i	-5.8*	i	i	i
c1ccc(Nc2ncnc3sc4c(c23)CCC4)cc1	i	0.92	i	i	i
Cc1ccc(/C=N/Nc2ncc(Cl)cc2Cl)s1	i	1.9	25*	i	i
Cc1ccc(NC(=S)N(C)C)cc1C	i	-0.89	i	i	i
CCCCCOc1ccc(Br)cc1CSC(=N)N	-7.7*	-12*	nt	i	i
COc1ccc(C[C@H]2CN3C(=NC[C@@H]3Cc3ccccc3)N2CCNC(=O)c2ccc(C)c(Br)c2)cc1	i	-4.2*	i	i	i
CC(NC(=O)CSC(=S)N(C)C)C12CC3CC(CC(C3)C1)C2 (configuration not stated)	i	nt	nt	nt	i
COc1ccc(-c2nc3ccccc3n2Cc2ccccc2)cc1	i	-0.24	i	i	i
CC1CCC2C(=O)N(c3ccc(C(=O)NCc4ccccc4)cc3)C(=O)C2C1 (configuration not stated)	i	-0.16	i	i	i
COc1ccccc1OCCSc1nc2ccc([N+](=O)[O-])cc2s1	i	0.33	100*	i	i
CCC(C)Nc1ccc(NC(C)CC)cc1 (configuration not stated)	i	nt	nt	nt	-8.9*
COc1ccc(CN(C)C(=O)c2ccc(OCC(=O)Nc3cccc(C(F)(F)F)c3)c(OC)c2)c(OC)c1	i	-0.77	100*	i	i
COc1ccc(C)cc1NCc1cccc(OC)c1OC	i	0.05	i	i	i
SMILES	TMEM16A act	Kir21 inh	ANO1 block	KCNK9 inh	KCNK3 block
Cc1cc(C)n(-c2nc(Nc3ccccc3)nc(-n3nc(C)cc3C)n2)n1	i	0.71	i	i	i
CCC1=NC(c2ccccc2Cl)N(O)C1(C)C (configuration not stated)	i	0.03	i	i	i
Cc1ccc(-n2c(C)nnc2SCC(=O)N(C)c2c(N)n(Cc3ccccc3)c(=O)[nH]c2=O)cc1	i	nt	nt	nt	i
CCn1c(SCc2ccc(C#N)cc2)nnc1-c1cccc(Cl)c1	i	-4.6*	i	i	i
COc1ccc(Nc2ncnc3ccc(C)cc23)cc1	i	-6*	i	i	i
Cc1cc(OC(C)C(=O)NCCc2c[nH]c3ccccc23)c2c(C)cc(=O)oc2c1 (configuration not stated)	-10*	0.8	i	i	i
OC(CNCc1ccccc1)(c1ccc(F)cc1)c1ccc(F)cc1	i	-7.3*	i	-7.7*	i
CC(C)(C)[C@H]1CCC(=O)N([C@H](CSc2ccccc2)Cc2ccccc2)CC1	i	-1.4	i	-6.8*	i
CCOc1cccc(-c2c(C(=O)N/N=C/c3ccncc3)nnn2-c2nonc2N)c1	i	0.68	i	i	i
O=C1/C(=N\S(=O)(=O)c2cccs2)C([n+]2cccc(Cc3ccccc3)c2)=C([O-])c2ccccc21	i	-0.68	i	-6.6*	i
Cc1cccc2nc(CSc3nc4cc([N+](=O)[O-])ccc4s3)cn12	i	0.37	i	i	i
CCOC(=O)c1c(N)sc2c(OCC)c(Br)ccc12	i	-0.32	i	i	i
COc1ccc(N/C=C(\C#N)c2nc3ccccc3n2C)c(OC)c1	i	1.2	i	-7*	i
CCc1ccc(-c2cc(C)no2)cc1S(=O)(=O)NCCc1ccc(OC)c(OC)c1	i	-4.4*	100*	i	i
COC(=O)c1cc2c(-c3ccccc3)cc3ccccn3c-2c1C(=O)OC	i	-0.28	i	i	-8.9*
COCCCNc1c2c3c(cccc3[nH]c1=O)C(=O)c1ccccc1-2	i	nt	i	nt	i
Cc1ccc(N2C(=O)CS/C2=N\C(=S)Nc2ccccc2)cc1	i	-0.33	i	i	i
CCCOP(=O)(c1ccc(N(C)C)cc1)C(Nc1ccccc1)c1ccc(C)cc1 (configuration not stated)	i	-0.1	i	i	i
Fc1ccccc1CNC(=S)Nc1cccc(C(F)(F)F)c1	i	0.51	i	i	i
CCc1nc(SCC(=O)c2ccc3c(c2)OCCO3)c2ccccc2n1	i	-1	i	i	i
CCOc1ccccc1NC(=O)CSc1nccn1-c1ccccc1	i	-7*	i	i	i
CC(C)(C)c1ccc(OCCC(=O)OCC(=O)NC2CCCCC2)cc1	i	-1	i	i	i
CNCc1ccccc1Sc1cccc2ccccc12	i	-15*	i	i	i
